RE007 growth inh – less growth of the S. pombe RE007 Vpr strain | Potency, µM (series often up to 92.2 µM), without a hit: top-dose activity change, negative = less growth, hits mostly inhibitors | hit rate 0.21% among 360,000 | S. pombe RE007 Vpr strain, BacTiter-Glo ATP luminescence, 24 h; active means well fitted falling curve with a large enough effect; inconclusive means small, poorly fitted or top-dose-only effect; inactive means no such curve, though single readings can be large or run the other way; further: potency means the concentration at half of the fitted maximal effect; on the % scale 0 is the no-effect control and ±100 the full control effect; nearly all actives have a fitted effect of over 50% in size
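Fission yeast RE007 carrying one integrated HIV-1 vpr copy, seeded at OD 0.01 in PMG+AL medium with 23 nL pinned compound. Grown 24 h at 30 degrees; viability read by BacTiter-Glo luminescence after 5 min.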
LmPK inhibitor – blocks Leishmania mexicana pyruvate kinase activity | Q27686 | purified LmPK, Kinase-Glo ATP luminescence, 1 h | Potency, µM (titrated, usually from 57.5 µM), for inactives: at the top dose activity change, negative = inhibition, most hits filed as inhibitors | hit rate 0.37% among 290,000; further: potency means the concentration at half of the fitted maximal effect; on the % scale 0 is the no-effect control and ±100 the full control effect
Target sequence (Q27686 whole entry, looked up): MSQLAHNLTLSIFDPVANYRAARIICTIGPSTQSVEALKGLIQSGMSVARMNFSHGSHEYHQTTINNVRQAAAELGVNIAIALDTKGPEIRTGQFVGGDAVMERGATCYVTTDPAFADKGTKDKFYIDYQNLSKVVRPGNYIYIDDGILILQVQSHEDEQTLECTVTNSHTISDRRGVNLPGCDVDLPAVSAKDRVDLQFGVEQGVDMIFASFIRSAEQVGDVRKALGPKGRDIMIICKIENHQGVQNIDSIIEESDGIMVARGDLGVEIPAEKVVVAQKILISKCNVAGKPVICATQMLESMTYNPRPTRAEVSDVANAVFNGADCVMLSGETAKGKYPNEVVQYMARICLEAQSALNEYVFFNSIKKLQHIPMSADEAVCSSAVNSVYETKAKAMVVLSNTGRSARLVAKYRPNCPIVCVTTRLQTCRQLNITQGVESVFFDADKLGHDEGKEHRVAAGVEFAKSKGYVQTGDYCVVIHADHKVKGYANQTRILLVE
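Purified LmPK (0.1 nM) with 0.5 mM PEP and 0.1 mM ADP in imidazole buffer pH 7.2 with MgCl2/KCl, 1 h at room temperature. ATP formed was read by luciferase luminescence and normalized to no-enzyme and uninhibited controls.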
Giardia FBPA inh – inhibitors of Giardia lamblia fructose-1,6-bisphosphate aldolase | A8B2U2 | purified Giardia FBPA | Potency, µM (series often up to 59.6 µM), for the others: at the highest dose activity, negative = inhibition, actives largely listed as inhibitors | hit rate 0.71% among 290,000 | AID 2451; further: potency means the concentration at half of the fitted maximal effect; on the % scale 0 is the no-effect control and ±100 the full control effect; nearly all actives have a fitted effect of over 55% in size
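Giardia FBPA (40 nM reagent) was preincubated 10 min at RT with compound (up to 57.5 uM final), then substrate plus GAPDH/TPI/NAD/arsenate coupling system with diaphorase/resazurin was added; resorufin fluorescence (525/598 nm) was read after 20 min.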
TbPYK inhibitor – blocks Trypanosoma brucei pyruvate kinase | TbPYK enzyme, Kinase-Glo Plus ATP luminescence, 45 min | Potency, µM (series often up to 76.8 µM), for inactives: at the highest dose activity, negative = inhibition, actives largely listed as inhibitors | hit rate 0.12% among 410,000 | AID 624173; further: potency means the concentration at half of the fitted maximal effect; on the % scale 0 is the no-effect control and ±100 the full control effect; nearly all actives have a fitted effect of over 50% in size
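Activity of T. brucei pyruvate kinase was followed by Kinase-Glo Plus luminescence after the enzyme reacted 45 min at room temperature with 130 uM ADP (final) and substrate. Test compounds were added before ADP at multiple concentrations.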
Shiga inhibitor – inhibitors of Shiga toxin in Vero cells. Vero cells, Shiga toxin protein synthesis inhibition reporter. inhibition, % at 38.7 µM. hit rate 9.2% among 290,000; in the data active means inhibition mostly above about 28%, no sharp cut-off; inactive means mostly below about 43%; further: 0% is about no effect
CHX counter – counter-screen hit for Shiga toxin inhibitors, cycloheximide; cell reporter, cycloheximide protein synthesis inhibition counterscreen; max response, %; hit rate 12% among 300,000; in the data active means max response mostly above about 13%, no sharp cut-off; inactive means mostly below about 14%; further: read at 38.3 µM for the half of the compounds with a filed dose; 0% is about no effect
The depositor's hits bear a star; ? = inconclusive; . = no result given; [ ] = dose if it differs, or a comment. This is one part of a sample in which hits are shown more often than they occur. Unless noted, the call rests on the fitted dose curve; in most records, active means well fitted curve in the direction sought with a large enough effect; inconclusive means small, poorly fitted or top-dose-only effect, or another doubt; inactive means no such curve, though single readings can be large; an effect the other way counts as inactive or inconclusive.

SMILES | RE007 growth inh | LmPK inhibitor | Giardia FBPA inh | TbPYK inhibitor | Shiga inhibitor | CHX counter
Cc1ccc(-c2nn(-c3ccccc3)cc2CNCc2ccccc2)cc1 | 0% | 1% | -7% | 0% | -3 | -4
COC(=O)[C@@H]1C[C@H]2CC[C@H](O)C[C@H]2N1Cc1c(F)cccc1Cl | . | . | -2% | . | . | .
Clc1ccc(OCCN2CCOCC2)cc1 | 0% | 1% | 2% | -4% | 13 | 5
CN1CCN(/N=C/c2ccc(OCc3ccccc3)cc2)CC1 | -12% | 0% | 2% | 2% | 107* | 65*
COc1ccc(C2CC(=O)c3cnc(N4CCc5ccccc54)nc3C2)cc1OC (stereo not given) | . | 6% | 1% | . | 2 | -3
COc1ccc2nc(NC(=O)c3cccnc3SC)sc2c1 | -26% | -21% | -2% | 1% | 35* | 61*
CCC(C)(C)NCC(=O)Nc1ccc(OC(F)(F)F)cc1 | 17% | -14% | 9% | 6% | 35 | 15*
COc1ccc(OC)c(NS(=O)(=O)c2ccc(-c3cc(C)no3)s2)c1 | . | . | . | -3%[15.4 µM] | . | .
COc1ccccc1OCC1CNC(=O)O1 (stereo not given) | . | . | . | -2% | . | .
CN(C)/C=C1\Oc2ccc3ccccc3c2C1=O | -12% | -8% | ? | -6% | 116* | 34*
Cc1cccc(NC(=O)c2cc(=O)c3ccccc3o2)c1 | -26% | 2% | -4% | -7% | 27 | 24*
C[C@H]1O[C@@H](n2cnc3c(N)ncnc32)C[C@@H]1OP(=O)(O)OP(=O)(O)OP(=O)(O)O | . | . | -7% | . | 5 | 13
CN(C(=O)c1ccc2c(c1)OCO2)C1CCCCC1 | 2% | -10% | . | 6% | 36* | 42*
O=C(Nc1ccc2c(c1)C(=O)NC2=O)c1ccccc1Cl | 2% | -8% | -5% | 5% | 6 | 12
c1ccc(-c2nc3nc4ccccc4nc3n2CC2CCCO2)cc1 (stereo not given) | 0% | 1% | 0% | 4% | 30 | 30*
Cc1cccnc1NC(=S)NCCc1ccccc1 | ? | -5% | -1% | -27% | 70* | 37*
NS(=O)(=O)c1ccc(N=Nc2ccc(=O)[nH]c2O)cc1 | 10% | 16% | 5.6µM* | -17% | 13 | 10
c1ccc(CSc2nnc(NC3CCCCC3)s2)cc1 | -9% | . | . | -2% | . | .
COc1cccc(-c2nnc(NC(=O)c3ccccc3Br)o2)c1 | -5% | 7% | ? | 4% | 66* | 35*
CCOc1ccc(Nc2c(S(=O)(=O)c3ccc(Cl)cc3)cnc3ccc(OC)cc23)cc1 | . | . | . | 2% | . | .
CCOc1ccc(N=Cc2ccc3ccccc3c2)cc1 | -6% | -6% | 0% | -3% | -4 | 1
O=C(CNC(=O)c1ccccc1F)NCCc1ccc(Cl)cc1 | -10% | -3% | . | 2% | -2 | 1
COc1cccc(-c2nnc(-c3ccc(C(F)(F)F)cc3)o2)c1OC | 0% | 3% | -4% | -7% | 26 | 21*
COC(=O)c1ccc(NC(=S)NCC2CC2)cc1 | 6% | -6% | -1% | -6% | 97* | 63*
Fc1ccccc1NC(=S)Nc1ccc(Br)cc1 | -3% | -6% | 1% | -4% | 18* | 17*
SMILES | RE007 growth inh | LmPK inhibitor | Giardia FBPA inh | TbPYK inhibitor | Shiga inhibitor | CHX counter
COc1ccccc1-n1cnc2cc(NCc3cccs3)ccc21 | 4% | 2% | -5% | -11% | 44* | 23*
Cc1ccc(NC(=O)CC2SC3=NCCN3C2=O)cc1 (stereo not given) | 5µM* | 0% | -1% | 2% | 6 | 6
O=C(CCl)Nc1cc(-c2ccccc2)nn1-c1ccccc1 | -9% | 1% | 0% | 12% | 7 | 28*
Cc1cc(C)n(-c2nc(NCC3CCCO3)c3c4c(sc3n2)COC(C)(C)C4)n1 (stereo not given) | -6% | -1% | 0% | -10% | 46 | 28*
COC(=O)c1ccc(NC(=O)CSc2ccccc2)cc1 | -7% | -1% | -3% | ? | 64* | 31*
COCCN1CCN(C(=O)c2cc(COc3cc(C)ccc3C)on2)CC1 | 3% | -1% | -15% | 0% | 81* | 39*
CN(C)c1ccc(NC(=O)c2ccc3c(c2)nnn3C)cc1 | 28% | 1% | -4% | -12% | 46* | 18*
CCCOc1ccc(C2CC(=O)NC2=O)cc1 (stereo not given) | 20% | 4% | 0% | -21% | 24 | -4
Cc1cc(-c2ccccc2)n2ncc(-c3ccccc3)c2n1 | -14% | -2% | 0% | 1% | 97* | 47*
CC1CN(C(=O)Nc2ccc(C(=O)NCc3ccccc3F)cc2)c2ccccc2S1 (stereo not given) | . | . | . | 2% | . | .
O=C(NCc1ccco1)c1ccc(-c2cccc(Cl)c2)o1 | -10% | 9% | -3% | 22% | 71* | 52*
COc1ccc(-c2coc3cc(OC)ccc3c2=O)cc1 | 6% | . | . | 1% | . | .
Cc1ccc(/C=C2\C(=O)Nc3ccccc32)o1 | -28% | -17% | -22% | ? | 21 | 18*
COc1cccc(/C=N/c2nc3ccccc3n2C)c1O | -8% | ? | -20% | 0% | 33 | 20*
COc1ccc(S(=O)(=O)N2CCN(c3ncccn3)CC2)cc1 | 3% | . | . | 1% | . | .
COc1ccc(NC(=O)C2CCN(c3cc(C)nc4c(-c5ccc(Cl)cc5)c(C)nn34)CC2)cc1 | . | . | . | -7% | . | .
COc1ccc(NC2CCCN(C(=O)CCC(=O)c3ccc(F)cc3)C2)cc1 (stereo not given) | -10% | 2% | -2% | -21% | 72 | 47*
CNC(=O)c1cc2ncc(C(F)(F)F)cc2s1 | 3% | 11% | 0% | -4% | 38 | 18*
O=C(Nc1ccc(Cl)c(S(=O)(=O)N2CCOCC2)c1)C1CCCC1 | -6% | . | . | 0% | . | .
CC(C)(C)c1ccc(NC(=O)c2ccsc2)cc1 | ? | -25% | ? | -1% | 45* | 28*
Oc1ccc(/C=C/c2ccc3cccc(O)c3n2)cc1Br | ? | 2% | 10% | 3% | 68* | 50*
COc1ccc(-c2cn3cccnc3n2)cc1NC(=O)Nc1ccc(Cl)cc1 | . | . | . | 1% | . | .
Brc1ccc(OCCN2CCOCC2)cc1 | -7% | -4% | ? | -2% | 23* | 15
COc1ccc(NC(=O)Cn2c(=O)n(CCCC(=O)NCc3ccccc3Cl)c(=O)c3ccccc32)c(OC)c1 | . | . | . | -1% | . | .
COc1ccc(CNC(=O)Cn2ncc3c([nH]c4ccccc43)c2=O)cc1 | . | . | . | -2% | . | .
COC(=O)Cc1[nH]n(-c2nc3ccccc3s2)c(=O)c1C(C)=O | ? | -13% | ? | -13% | 33 | 17*
C=CCOc1c(CNc2ccc(C(=O)O)cc2)cccc1OCC | 11% | 0% | 19% | 1% | 36* | 31*
